Experimental data published in PubChem BioAssay (NCI).
Compounds without any hit were thinned out: in the full panel of roughly 79,000, 15% have a hit. Rule as the data show it: active = growth inhibition above about 70%; inactive = the rest.

Key:
[1] = NCI Yeast Anticancer Drug Screen. Data for the rad50 strain (AID 155);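 also: 0% = growth of vehicle-only cultures of the same strain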; conditions: S. cerevisiae rad50 strain growth inhibition; at 50.0 µM; stronger effect = higher value
How it was run: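 Vehicle-treated cultures provide the reference for the growth inhibition reported for compound-exposed, repair-deficient yeast.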

[2] = NCI Yeast Anticancer Drug Screen. Data for the mec2-1 strain (AID 157); conditions: S. cerevisiae mec2-1 strain, at 50.0 µM, stronger effect = higher value
How it was run: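 Compounds were applied to mec2-1 yeast cells. Their growth was then compared with that of vehicle-treated cultures to give growth inhibition.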

[3] = NCI Yeast Anticancer Drug Screen. Data for the sgs1 mgt1 strain (AID 161);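 also: 0% = growth of cultures given vehicle only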; conditions: S. cerevisiae sgs1 mgt1 strain, at 50.0 µM, stronger effect = higher value
How it was run: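 Yeast cells carrying a defined DNA-repair defect were exposed to test compounds. Growth inhibition was measured relative to vehicle-treated controls.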

[4] = NCI Yeast Anticancer Drug Screen. Data for the cln2 rad14 strain (AID 165);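 also: 0% = growth equal to vehicle treated cultures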; conditions: S. cerevisiae cln2 rad14 strain, at 50.0 µM, stronger effect = higher value
How it was run: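 Strain: cln2 rad14 yeast, altered in cell cycle control and DNA damage repair. Read-out: growth inhibition vs vehicle.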

[5] = NCI Yeast Anticancer Drug Screen. Data for the bub3 strain (AID 167); conditions: S. cerevisiae bub3 mutant strain, at 50.0 µM, stronger effect = higher value
How it was run: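 Mutant yeast screening strain plus compound; vehicle-treated cultures serve as the 0% inhibition reference.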

[6] = NCI Yeast Anticancer Drug Screen. Data for the mlh1 rad18 strain (AID 175); conditions: S. cerevisiae mlh1 rad18 strain growth inhibition; at 50.0 µM; stronger effect = higher value
How it was run: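 A repair-deficient yeast strain is exposed to test compound, and growth is scored relative to vehicle-treated controls.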

Measured: growth inhibition

O=[N+]([O-])c1ccc(CCCCCc2ccccc2)cc1
inactive: [1] -6.15% | [2] -17.6% | [3] 0.6% | [4] -75.2% | [5] 4.5% | [6] -21.4%

COc1cc(OC)c(-c2cc(C(=O)O)c3cc4ccccc4cc3n2)c(OC)c1
inactive: [1] 18.2% | [2] 23.2% | [3] 24.1% | [4] 16.7% | [5] 21.6% | [6] 32%

COC(=O)C1CC(c2ccc(Cl)cc2)=NO1 (stereo unspecified)
inactive: [1] 36.4% | [2] 8.25% | [3] 8.5% | [4] 5.3% | [5] 1.5% | [6] 47.1%

CC(=O)OCC1OC(n2cc(CBr)nn2)C(OC(C)=O)C(OC(C)=O)C1OC(C)=O (stereo unspecified)
inactive: [1] 0.3% | [2] 4.9% | [3] -24.1% | [4] -13.6% | [5] 1.7% | [6] -19.9%

NNC(=O)CCC(=O)Nc1ccc(Cl)cc1Cl
inactive: [1] -19.9% | [2] 0.65% | [3] -8.25% | [4] 26.9% | [5] 5.1% | [6] 30.9%

C=CC(C)C1C(C)C(Cl)CC(Cl)C1OC(=O)c1ccccc1 (stereo unspecified)
inactive: [1] 14.1% | [2] -0.65% | [3] 10.7% | [4] -2.3% | [5] 17.8% | [6] -11.3%

Fc1ccc(Nc2cc(F)cc(F)c2)cc1
inactive: [1] 22.7% | [2] 8.45% | [3] 17.4% | [4] 3.2% | [5] 10.6% | [6] 11.1%

O=C(O)C1=C(O)CCN=C1
inactive: [1] -24.1% | [2] 2.7% | [3] 11% | [4] -10.8% | [5] -3.95% | [6] 27.1%

Cc1nn(C(=S)S)c(C)c1N=Nc1ccc(O)cc1
inactive: [1] 9.3% | [2] 10.5% | [3] 16.9% | [4] -16.7% | [5] 5.35% | [6] 18.6%

CC(C)=CCCC(=O)C(c1nc2nnc(N)n2[nH]c1=O)c1nc2nnc(N)n2[nH]c1=O
inactive: [1] 13.3% | [2] 13.6% | [3] -1.95% | [4] 17.8% | [5] 1.6% | [6] -7.55%

Cc1ccccc1-c1nc(/C=C2\C(=O)C=Cc3ccccc32)c(O)o1
inactive: [1] -17.3% | [2] -4.45% | [3] -1.1% | [4] 23.6% | [5] -2.55% | [6] -1.6%

Nc1cc(Cl)ccc1S(=O)(=O)O
inactive: [1] -7.1% | [2] -1.8% | [3] 2.1% | [4] -48.8% | [5] -15.1% | [6] -4.4%

CN(C)CCO[Si](C)(c1ccccc1)c1ccc(F)cc1 (stereo unspecified)
inactive: [1] 16.6% | [2] -7.95% | [3] 20.6% | [4] -10.1% | [5] 11.8% | [6] 3.95%

Nc1nc(NC(=O)C2=NS(=O)(=O)c3cc(S(N)(=O)=O)c(Cl)cc3N2)n[nH]1
inactive: [1] -8.9% | [2] -26.2% | [3] -3.85% | [4] 9.7% | [5] 0.7% | [6] -2.3%

Cc1ccc(/C=c2\cc3oc(=O)c4cccc(c4-3)c2=O)cc1
inactive: [1] -5.3% | [2] 18.1% | [3] 58.6% | [4] 23.6% | [5] 44% | [6] 19.1%

Cc1ccc(S(=O)(=O)OCCOCCOc2ccc(C(C)(C)CC(C)(C)C)cc2)cc1
inactive: [1] 49.7% | [2] 1.05% | [3] 34% | [4] 4.3% | [5] 3.8% | [6] 27%

CCCOc1ccc(C2=C(c3ccccc3)C(=O)C(c3ccccc3)=C2c2ccccc2)cc1
inactive: [1] 34.2% | [2] 15.6% | [3] 20.6% | [4] 20.2% | [5] 2.25% | [6] 20.6%

COc1cc2c(cc1OC)C(c1ccccc1)OCC2 (stereo unspecified)
inactive: [1] -8.25% | [2] 9.65% | [3] 6.8% | [4] -46.1% | [5] -2.6% | [6] -2.05%

NC(CCOCCP(=O)(O)CCOCCC(N)C(=O)O)C(=O)O (stereo unspecified)
inactive: [1] -42% | [2] -20.8% | [3] -27.1% | [4] -4.5% | [5] -8.95% | [6] -8.75%

Oc1[nH]c2ccccc2c1N=Nc1nc(-c2ccccc2)cs1
inactive: [1] -40.6% | [2] -52% | [3] -46% | [4] -0.9% | [5] -30.4% | [6] -18.8%

CCOC(=O)c1ccc(NC(=S)NCc2cccnc2)cc1
inactive: [1] 11.6% | [2] -3.25% | [3] 24.6% | [4] 4.95% | [5] 22.2% | [6] -6.7%

CCOC(=O)c1ccc(N=C2C(=S)N(c3ccc(C(=O)OCC)cc3)C(=N)N2/N=C/c2ccccc2)cc1
inactive: [1] 19.4% | [2] 13.4% | [3] 11.5% | [4] -4.55% | [5] 31.9% | [6] 1.95%

COc1cc2c(cc1OC)C(C(CBr)CBr)N(C1CCCC1)CC2 (stereo unspecified)
inactive: [1] -8.2% | [2] -15.3% | [3] 13.6% | [4] -19.9% | [5] -12.4% | [6] 11.6%

COc1ccc2c(c1)CN(Cc1ccccc1)CO2
inactive: [1] 3.85% | [2] -3.4% | [3] 6% | [4] -17.4% | [5] 13% | [6] 11.7%

O=C(CC(c1ccccc1)C(Sc1ccccc1)(Sc1ccccc1)Sc1ccccc1)c1ccccc1 (stereo unspecified)
inactive: [1] 13.2% | [2] 15.3% | [3] 13.4% | [4] 3% | [5] -1.35% | [6] 7.25%

CC12CC(C/C1=N/O)C(C)(C)C2 (stereo unspecified)
inactive: [1] -4.3% | [2] 16.4% | [3] 1.55% | [4] 15.7% | [5] -7.65% | [6] 9.6%

CCOC(=O)c1cc(=O)c2cccc(C)c2[nH]1
inactive: [1] 2.3% | [2] 10.7% | [3] -0.95% | [4] -9.3% | [5] -2% | [6] 20.6%

OC1CC=CC1
inactive: [1] 2.45% | [2] -3.5% | [3] -4.6% | [4] 0.35% | [5] 8.25% | [6] -12.8%

CC/C(=C(\CC)c1ccc(OC2C=CCCC2)cc1)c1ccc(OC2C=CCCC2)cc1 (stereo unspecified)
inactive: [1] 28.3% | [2] -4.7% | [3] 7% | [4] -2.55% | [5] -13.8% | [6] -0.1%

O=C1CC(NC(=O)c2ccccc2)C(=O)O1 (stereo unspecified)
inactive: [1] -5.75% | [2] 3.4% | [3] 18.8% | [4] -31.1% | [5] 4.3% | [6] -21.4%

CN(C)CCN(C)C(=N)N
inactive: [1] -10.3% | [2] -4.25% | [3] -6.45% | [4] -7.5% | [5] -6.55% | [6] -10.9%

O=C(NC1CC/C=C(/c2ccccc2)CC(Cl)C1)c1ccccc1 (stereo unspecified)
inactive: [1] 7.85% | [2] 4.9% | [3] -8.9% | [4] -3.5% | [5] 6.6% | [6] -0.25%

CC(C)COC(=N)c1ccccc1C1(O)CCCCC1
inactive: [1] -19.9% | [2] -10.1% | [3] -9.5% | [4] -18.8% | [5] 0.6% | [6] -17.6%

O=C(OCC1OC(OC(=O)c2ccccc2)C(F)C1OC(=O)c1ccccc1)c1ccccc1 (stereo unspecified)
inactive: [1] -2.65% | [2] -18.6% | [3] 7.15% | [4] -20.1% | [5] -8.25% | [6] 7.9%

CCCCn1cc(C(=O)O)c(=O)c2c3sccc3ccc21
inactive: [1] -24.1% | [2] -35.8% | [3] -8.95% | [4] -5.15% | [5] -9.5% | [6] -26.1%

O=C(N/N=C/c1ccc(Cl)cc1Cl)c1cccc2ccccc12
inactive: [1] 8.2% | [2] -6.3% | [3] -15% | [4] -5.6% | [5] 11.6% | [6] 3.1%

CCCCNC(=O)NCCCC
inactive: [1] 5.85% | [2] 3.6% | [3] -5.75% | [4] -4.5% | [5] -2.65% | [6] -0.15%

Nc1ccc(C(=O)Nc2nccs2)cc1
inactive: [1] 8.4% | [2] 12.6% | [3] 6.8% | [4] -19.8% | [5] 14.6% | [6] 4.75%

Cn1cnc2cc(N3CCOCC3)c([N+](=O)[O-])cc2c1=O
inactive: [1] 17.4% | [2] 12% | [3] -0.7% | [4] 12.8% | [5] -1.9% | [6] 17.8%

COC1(OC)C2(Cl)C(Cl)=C(Cl)C1(Cl)C1C=CC=CC12 (stereo unspecified)
inactive: [1] -19.9% | [2] -14.2% | [3] -14.3% | [4] 5.55% | [5] -18.6% | [6] -35.3%

O=C(O)c1c(CC(Cc2ccc3c(c2)CCCC3)C(=O)O)ccc2c1CCCC2 (stereo unspecified)
inactive: [1] 46.3% | [2] 23.6% | [3] 9.8% | [4] 11.8% | [5] 40.9% | [6] 56.7%
